# From PubChem BioAssay (EPA / NIEHS)
# Records with an inconclusive call do not appear. The source made the active and inactive calls. Rule for the calls: active = hit-call score of the fitted dose curve at least 0.9, where 1 is the maximum; inconclusive = response in the unintended direction; inactive = score below 0.9.
# Key:
# [1] = target: human Retinoic Acid Receptor beta (RARb), RARB (gene 5915) (UniProt P10826); test: ATG_RARb_TRANS: Attagene TRANS-FACTORIAL HepG2 Assay for human Retinoic Acid Receptor beta (AID 2283004)
# How it was run: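 HepG2, transient MRTU transfection, NR–Gal4 chimera, 24 h treatment; RT-PCR plus CE fluorescence detection of reporter mRNA; gain of signal vs DMSO.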
# [2] = target: Retinoic acid receptor alpha (Homo sapiens) (UniProt P10276); test: ATG_RARa_TRANS: Attagene TRANS-FACTORIAL HepG2 Assay for human Retinoic Acid Receptor alpha (RARa) (AID 2283005)
# How it was run: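 HepG2 cells transiently transfected with multiple reporter units expressing chimeric RARα-GAL4 fusion, with GAL4-UAS-driven reporters. After 24 h compound exposure, reporter mRNA induction quantified by RT-PCR and capillary electrophoresis with fluorescent labeling; gain-of-signal fitted relative to DMSO control.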
# [3] = target: Nuclear receptor subfamily 1 group I member 2 (Homo sapiens) (UniProt O75469); test: ATG_PXR_TRANS: Attagene TRANS-FACTORIAL HepG2 Assay for human Pregnane X Receptor (PXR) (AID 2283008)
# How it was run: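 Multiplexed TRANS reporter panel in HepG2; this component tracks PXR-Gal4-driven reporter mRNA after 24 h dosing, measured by RT-PCR with capillary electrophoresis fluorescence, fitted against DMSO.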
# [4] = target: human Retinoic Acid Receptor gamma (RARg), RARG (gene 5916) (UniProt P13631); test: ATG_RARg_TRANS: Attagene TRANS-FACTORIAL HepG2 Assay for human Retinoic Acid Receptor gamma (RARg) (AID 2283009);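 for AC50: AC50 is for reporter induction above DMSO meaning RARg activation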
# How it was run: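 TRANS format measured activity of exogenous NR-GAL4 fusion (RARg) in transfected HepG2 liver cells after 24 h dosing. Induced reporter RNA was detected by RT-PCR/capillary electrophoresis fluorescence, analysed in the positive direction against DMSO.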
# [5] = target: human RAR-related Orphan Receptor beta (RORb), RORB (gene 6096) (UniProt Q92753); test: ATG_RORb_TRANS: Attagene TRANS-FACTORIAL HepG2 Assay for human RAR-related Orphan Receptor beta (RORb) (AID 2283010)
# How it was run: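 Transfect HepG2 with multiple GAL4-UAS reporter transcription units; dose chemicals for 24 h; isolate RNA, reverse-transcribe and PCR-amplify reporter sequences; label, digest and resolve fragments by capillary electrophoresis; fit increases relative to DMSO.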
# [6] = target: human RAR-related Orphan Receptor gamma (RORg), RORC (gene 6097) (UniProt P51449); test: ATG_RORg_TRANS: Attagene TRANS-FACTORIAL HepG2 Assay for human RAR-related Orphan Receptor gamma (RORg) (AID 2283011)
# How it was run: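 Activity is scored as increase in GAL4-UAS reporter mRNA over DMSO, detected by fluorescent RT-PCR and capillary electrophoresis in HepG2 cells transiently expressing a RORg-Gal4 chimera, 24 h after dosing.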
# [7] = target: Retinoic acid receptor RXR-alpha (Homo sapiens) (UniProt P19793); test: ATG_RXRa_TRANS: Attagene TRANS-FACTORIAL HepG2 Assay for human Retinoid X Receptor alpha (RXRa) (AID 2283012)
# How it was run: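 Measures exogenous chimeric NR-GAL4 activity in transfected HepG2 liver cells after 24 h of dosing. Induced reporter mRNA was detected by RT-PCR with capillary electrophoresis, and gain of signal was analysed against DMSO.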
# [8] = target: human Vitamin D Receptor (VDR), VDR (gene 7421) (UniProt P11473); test: ATG_VDR_TRANS: Attagene TRANS-FACTORIAL HepG2 Assay for human Vitamin D Receptor (VDR) (AID 2283022)
# How it was run: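 Fluorescence of labelled reporter cDNA fragments, resolved by capillary electrophoresis, gives mRNA induction after 24 h treatment of HepG2 cells carrying transfected Gal4-fusion reporter units. Activity is fitted in the positive direction with DMSO as baseline.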
# [9] = target: Peroxisome proliferator-activated receptor gamma (Homo sapiens) (UniProt P37231); test: ATG_PPARg_TRANS: Attagene TRANS-FACTORIAL HepG2 Assay for human Peroxisome Proliferator-activated Receptor-gamma (PPARg) (AID 2283007)
# How it was run: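 HepG2 cells transiently transfected with multiplexed GAL4-UAS reporter units and exogenous chimeric NR-Gal4 proteins; reporter mRNA quantified after 24 h compound exposure by RT-PCR, fluorescent labelling, HpaI digestion and capillary electrophoresis; gain-of-signal fitted versus DMSO baseline.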
# [10] = target: human Retinoid X Receptor beta (RXRb), RXRB (gene 6257) (UniProt P28702); test: ATG_RXRb_TRANS: Attagene TRANS-FACTORIAL HepG2 Assay for human Retinoid X Receptor beta (RXRb) (AID 2283013)
# How it was run: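 Chimeric receptor-Gal4 activity was assessed in transiently transfected human HepG2 cells after 24 h exposure. Transcripts from GAL4-UAS reporters were quantified by fluorescent RT-PCR and capillary electrophoresis, with DMSO as negative control and baseline.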
# [11] = target: human Thyroid Receptor alpha (THRa1), THRA (gene 7067) (UniProt P10827); test: ATG_THRa1_TRANS: Attagene TRANS-FACTORIAL HepG2 Assay for human Thyroid Receptor alpha (THRa1) (AID 2283014)
# How it was run: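 First, HepG2 cells receive multiple GAL4-UAS reporter units and the chimeric receptor. They are then dosed for 24 h, after which RNA is reverse-transcribed, amplified, labelled, HpaI-cut and sized by capillary electrophoresis; gain relative to DMSO is scored.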
# human Retinoid X Receptor beta (RXRb), RXRB (gene 6257), sequence (P28702 whole entry, looked up, the tested form may be a part): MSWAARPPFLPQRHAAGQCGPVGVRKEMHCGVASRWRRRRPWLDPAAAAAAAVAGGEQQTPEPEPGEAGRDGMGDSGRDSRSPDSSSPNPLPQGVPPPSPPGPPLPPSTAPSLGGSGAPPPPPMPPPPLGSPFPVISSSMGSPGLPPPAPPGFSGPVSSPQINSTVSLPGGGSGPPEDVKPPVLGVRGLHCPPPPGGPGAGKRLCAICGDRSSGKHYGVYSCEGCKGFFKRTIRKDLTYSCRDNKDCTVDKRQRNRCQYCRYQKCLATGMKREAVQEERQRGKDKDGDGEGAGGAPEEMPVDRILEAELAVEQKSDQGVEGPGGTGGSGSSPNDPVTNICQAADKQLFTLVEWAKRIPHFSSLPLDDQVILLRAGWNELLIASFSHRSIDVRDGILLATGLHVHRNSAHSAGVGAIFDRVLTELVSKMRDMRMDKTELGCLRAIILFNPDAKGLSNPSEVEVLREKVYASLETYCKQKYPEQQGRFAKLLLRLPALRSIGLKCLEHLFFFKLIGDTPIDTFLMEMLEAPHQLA
# Retinoic acid receptor alpha (Homo sapiens), sequence (P10276 whole entry, looked up, the tested form may be a part): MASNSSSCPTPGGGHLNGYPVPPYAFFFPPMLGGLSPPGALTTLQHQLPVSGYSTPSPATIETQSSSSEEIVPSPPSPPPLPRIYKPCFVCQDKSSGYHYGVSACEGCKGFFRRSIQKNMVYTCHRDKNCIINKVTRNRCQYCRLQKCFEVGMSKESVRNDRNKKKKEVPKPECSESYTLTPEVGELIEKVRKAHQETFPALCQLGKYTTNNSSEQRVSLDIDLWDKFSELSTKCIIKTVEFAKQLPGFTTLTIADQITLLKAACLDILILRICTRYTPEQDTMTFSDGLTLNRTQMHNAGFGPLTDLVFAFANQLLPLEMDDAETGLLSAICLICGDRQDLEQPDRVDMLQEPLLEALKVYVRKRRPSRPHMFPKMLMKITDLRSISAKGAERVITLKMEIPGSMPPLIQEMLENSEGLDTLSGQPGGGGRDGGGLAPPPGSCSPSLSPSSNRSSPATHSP
# human RAR-related Orphan Receptor beta (RORb), RORB (gene 6096), sequence (Q92753 whole entry, looked up, the tested form may be a part): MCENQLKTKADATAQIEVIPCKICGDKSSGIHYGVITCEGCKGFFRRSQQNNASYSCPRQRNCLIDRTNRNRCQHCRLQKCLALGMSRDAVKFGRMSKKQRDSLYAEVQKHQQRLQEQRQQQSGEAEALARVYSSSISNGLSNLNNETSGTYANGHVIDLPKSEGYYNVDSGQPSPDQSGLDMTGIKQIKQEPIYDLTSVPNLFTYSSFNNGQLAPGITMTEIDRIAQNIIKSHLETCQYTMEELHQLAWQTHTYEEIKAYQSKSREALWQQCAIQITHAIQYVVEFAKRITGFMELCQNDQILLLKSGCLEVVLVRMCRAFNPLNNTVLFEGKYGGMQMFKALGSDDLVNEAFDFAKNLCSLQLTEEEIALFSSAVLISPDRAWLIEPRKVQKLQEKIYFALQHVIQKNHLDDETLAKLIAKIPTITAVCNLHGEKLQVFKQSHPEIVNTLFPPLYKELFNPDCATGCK
# Retinoic acid receptor RXR-alpha (Homo sapiens), sequence (P19793 whole entry, looked up, the tested form may be a part): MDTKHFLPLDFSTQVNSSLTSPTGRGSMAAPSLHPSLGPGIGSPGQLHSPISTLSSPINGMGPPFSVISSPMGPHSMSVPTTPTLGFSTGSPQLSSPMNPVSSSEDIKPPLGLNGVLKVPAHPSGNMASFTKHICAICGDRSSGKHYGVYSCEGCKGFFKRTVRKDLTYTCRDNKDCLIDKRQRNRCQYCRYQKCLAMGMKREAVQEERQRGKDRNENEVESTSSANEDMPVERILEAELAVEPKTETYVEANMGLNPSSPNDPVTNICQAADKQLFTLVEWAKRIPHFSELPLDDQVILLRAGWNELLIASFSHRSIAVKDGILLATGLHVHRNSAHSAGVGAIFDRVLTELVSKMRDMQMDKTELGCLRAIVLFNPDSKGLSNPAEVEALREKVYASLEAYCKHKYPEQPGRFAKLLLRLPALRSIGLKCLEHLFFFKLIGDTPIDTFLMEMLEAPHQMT
# Peroxisome proliferator-activated receptor gamma (Homo sapiens), sequence (P37231 whole entry, looked up, the tested form may be a part): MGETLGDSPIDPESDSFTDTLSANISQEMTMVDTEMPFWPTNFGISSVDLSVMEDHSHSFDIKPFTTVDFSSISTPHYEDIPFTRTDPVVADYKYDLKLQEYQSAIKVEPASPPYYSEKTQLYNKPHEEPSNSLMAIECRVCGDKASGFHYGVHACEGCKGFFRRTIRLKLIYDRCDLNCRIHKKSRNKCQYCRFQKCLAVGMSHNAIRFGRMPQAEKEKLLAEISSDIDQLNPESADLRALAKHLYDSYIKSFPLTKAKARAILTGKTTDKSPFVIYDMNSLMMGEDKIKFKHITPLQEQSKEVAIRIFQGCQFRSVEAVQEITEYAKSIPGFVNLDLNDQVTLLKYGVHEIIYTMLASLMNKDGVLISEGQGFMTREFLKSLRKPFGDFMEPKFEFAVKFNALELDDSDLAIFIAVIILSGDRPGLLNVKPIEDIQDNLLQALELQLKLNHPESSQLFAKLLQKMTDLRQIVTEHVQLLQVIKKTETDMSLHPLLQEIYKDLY
# human Vitamin D Receptor (VDR), VDR (gene 7421), sequence (P11473 whole entry, looked up, the tested form may be a part): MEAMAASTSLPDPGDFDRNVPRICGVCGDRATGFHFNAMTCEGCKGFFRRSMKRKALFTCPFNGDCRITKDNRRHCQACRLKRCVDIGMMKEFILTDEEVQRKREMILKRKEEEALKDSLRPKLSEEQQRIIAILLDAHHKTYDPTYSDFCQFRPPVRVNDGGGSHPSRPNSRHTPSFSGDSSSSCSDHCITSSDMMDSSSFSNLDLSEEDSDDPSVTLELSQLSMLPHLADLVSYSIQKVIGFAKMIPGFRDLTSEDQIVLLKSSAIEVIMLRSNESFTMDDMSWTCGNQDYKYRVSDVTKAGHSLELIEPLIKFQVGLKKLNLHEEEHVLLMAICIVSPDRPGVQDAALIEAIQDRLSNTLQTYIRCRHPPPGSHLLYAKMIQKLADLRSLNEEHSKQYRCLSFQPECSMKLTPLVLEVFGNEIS
# human Retinoic Acid Receptor gamma (RARg), RARG (gene 5916), sequence (P13631 whole entry, looked up, the tested form may be a part): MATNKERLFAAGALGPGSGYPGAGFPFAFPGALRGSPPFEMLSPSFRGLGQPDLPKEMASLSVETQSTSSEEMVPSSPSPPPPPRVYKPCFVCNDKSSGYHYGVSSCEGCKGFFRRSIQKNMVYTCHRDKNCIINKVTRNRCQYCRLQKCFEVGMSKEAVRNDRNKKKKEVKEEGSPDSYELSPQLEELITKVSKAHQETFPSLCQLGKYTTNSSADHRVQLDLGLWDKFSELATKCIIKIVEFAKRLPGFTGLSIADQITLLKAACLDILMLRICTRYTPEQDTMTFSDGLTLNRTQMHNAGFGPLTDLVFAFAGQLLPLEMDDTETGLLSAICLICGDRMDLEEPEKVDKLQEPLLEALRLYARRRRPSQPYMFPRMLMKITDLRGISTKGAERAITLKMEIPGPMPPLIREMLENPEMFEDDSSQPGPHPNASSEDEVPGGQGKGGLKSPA
# Nuclear receptor subfamily 1 group I member 2 (Homo sapiens), sequence (O75469 whole entry, looked up, the tested form may be a part): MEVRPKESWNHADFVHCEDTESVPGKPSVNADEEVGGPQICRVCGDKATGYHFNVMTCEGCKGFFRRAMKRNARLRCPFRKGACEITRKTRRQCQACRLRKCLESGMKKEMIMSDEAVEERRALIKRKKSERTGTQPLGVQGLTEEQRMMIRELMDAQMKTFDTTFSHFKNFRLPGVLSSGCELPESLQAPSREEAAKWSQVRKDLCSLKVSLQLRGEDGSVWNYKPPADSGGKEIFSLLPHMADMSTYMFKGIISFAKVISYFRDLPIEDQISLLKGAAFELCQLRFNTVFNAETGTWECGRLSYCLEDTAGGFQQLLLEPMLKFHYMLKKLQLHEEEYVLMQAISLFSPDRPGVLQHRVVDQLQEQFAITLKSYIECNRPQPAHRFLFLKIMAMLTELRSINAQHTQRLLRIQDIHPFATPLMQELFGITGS
# human Thyroid Receptor alpha (THRa1), THRA (gene 7067), sequence (P10827 whole entry, looked up, the tested form may be a part): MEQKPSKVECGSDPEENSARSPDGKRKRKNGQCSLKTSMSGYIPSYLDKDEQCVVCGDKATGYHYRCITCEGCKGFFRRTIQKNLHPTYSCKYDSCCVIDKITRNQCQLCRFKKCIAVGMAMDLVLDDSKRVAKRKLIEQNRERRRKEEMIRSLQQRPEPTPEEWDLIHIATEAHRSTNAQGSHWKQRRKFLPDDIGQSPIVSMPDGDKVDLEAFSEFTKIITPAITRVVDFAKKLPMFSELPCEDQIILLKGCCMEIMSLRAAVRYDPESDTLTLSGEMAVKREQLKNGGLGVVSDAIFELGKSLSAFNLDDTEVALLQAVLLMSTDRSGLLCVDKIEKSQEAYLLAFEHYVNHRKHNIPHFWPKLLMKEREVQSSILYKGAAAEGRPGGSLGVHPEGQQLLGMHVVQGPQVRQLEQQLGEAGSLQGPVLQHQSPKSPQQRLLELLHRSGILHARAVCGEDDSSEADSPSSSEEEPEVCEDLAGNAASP
# human RAR-related Orphan Receptor gamma (RORg), RORC (gene 6097), sequence (P51449 whole entry, looked up, the tested form may be a part): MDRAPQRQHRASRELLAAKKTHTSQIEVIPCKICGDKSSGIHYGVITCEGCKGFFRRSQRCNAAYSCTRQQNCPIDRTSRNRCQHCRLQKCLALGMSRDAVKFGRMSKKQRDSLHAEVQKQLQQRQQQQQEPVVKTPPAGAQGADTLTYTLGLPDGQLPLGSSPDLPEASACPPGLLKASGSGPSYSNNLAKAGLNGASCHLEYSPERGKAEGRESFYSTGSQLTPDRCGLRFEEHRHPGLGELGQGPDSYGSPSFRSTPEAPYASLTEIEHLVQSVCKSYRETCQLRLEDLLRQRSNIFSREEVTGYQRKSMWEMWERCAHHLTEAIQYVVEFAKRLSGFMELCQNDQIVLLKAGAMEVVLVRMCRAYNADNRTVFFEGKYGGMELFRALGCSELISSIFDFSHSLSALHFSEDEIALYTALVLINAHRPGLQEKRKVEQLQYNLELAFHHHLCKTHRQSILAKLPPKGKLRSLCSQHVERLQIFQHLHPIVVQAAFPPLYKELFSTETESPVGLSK
compound,measurement,setting,value
CCCCN(C)C,outcome,[1],inactive
same,outcome,[2],inactive
same,outcome,[3],inactive
same,outcome,[4],inactive
same,outcome,[5],inactive
same,outcome,[6],inactive
same,outcome,[7],inactive
O=C(O)C(=O)O,outcome,[1],inactive
same,outcome,[3],inactive
same,outcome,[5],inactive
same,outcome,[7],inactive
same,outcome,[8],inactive
Cc1ccc2ccc3ccc(C)cc3c2c1,outcome,[1],inactive
same,outcome,[9],inactive
same,AC50,[3],14.4 µM (active)
same,outcome,[5],inactive
same,outcome,[6],inactive
same,outcome,[7],inactive
same,AC50,[10],12.9 µM (active)
same,outcome,[8],inactive
c1cc2cccc3c4cccc5cccc(c(c1)c23)c54,outcome,[1],inactive
same,outcome,[9],inactive
same,outcome,[3],inactive
same,outcome,[5],inactive
same,outcome,[6],inactive
same,outcome,[10],inactive
same,outcome,[11],inactive
same,outcome,[8],inactive
CC=O,outcome,[1],inactive
same,outcome,[6],inactive
same,outcome,[7],inactive
same,outcome,[8],inactive
O=C1OC(=O)C(F)(F)C1(F)F,outcome,[1],inactive
same,outcome,[2],inactive
same,outcome,[9],inactive
same,outcome,[4],inactive
same,outcome,[7],inactive
same,outcome,[11],inactive
Nc1ccc(O)c(C(=O)O)c1,outcome,[1],inactive
same,outcome,[9],inactive
same,outcome,[3],inactive
same,outcome,[4],inactive
same,outcome,[5],inactive
same,outcome,[10],inactive
same,outcome,[8],inactive
CC1CCC(CO)CC1 (stereo not drawn),outcome,[1],inactive
same,outcome,[2],inactive
same,outcome,[3],inactive
same,outcome,[5],inactive
same,outcome,[6],inactive
same,outcome,[7],inactive
same,outcome,[8],inactive
CC(C)[C@@H]1CC[C@@H](C)C[C@H]1O,outcome,[1],inactive
same,outcome,[9],inactive
same,outcome,[3],inactive
same,outcome,[5],inactive
same,outcome,[7],inactive
same,outcome,[10],inactive
same,outcome,[8],inactive
FC(F)(F)C(F)(F)C(F)(F)C(F)(F)I,outcome,[1],inactive
same,outcome,[9],inactive
same,outcome,[3],inactive
same,outcome,[6],inactive
same,outcome,[7],inactive
same,outcome,[8],inactive
O=C(Nc1cccc([N+](=O)[O-])c1)c1cc2ccccc2cc1O,outcome,[2],inactive
same,AC50,[9],6.92 µM (active)
same,AC50,[3],8.27 µM (active)
same,outcome,[4],inactive
same,outcome,[5],inactive
same,outcome,[7],inactive
same,outcome,[10],inactive
same,outcome,[8],inactive
O=C(OC(=O)C(F)(F)C(F)(F)F)C(F)(F)C(F)(F)F,outcome,[2],inactive
same,outcome,[9],inactive
same,outcome,[3],inactive
same,outcome,[4],inactive
same,outcome,[6],inactive
same,outcome,[7],inactive
same,outcome,[11],inactive
same,outcome,[8],inactive
FC(F)(F)N1C(F)(F)C(F)(F)OC(F)(F)C1(F)F,outcome,[1],inactive
same,outcome,[2],inactive
same,outcome,[9],inactive
same,outcome,[5],inactive
same,outcome,[6],inactive
same,outcome,[10],inactive
Brc1cc(Br)c(Oc2c(Br)cc(Br)c(Br)c2Br)cc1Br,outcome,[1],inactive
same,outcome,[9],inactive
same,outcome,[3],inactive
same,outcome,[6],inactive
same,outcome,[7],inactive
same,outcome,[8],inactive
CC(C)(C)C1CCCCC1O (stereo not drawn),outcome,[1],inactive
same,outcome,[3],inactive
same,outcome,[4],inactive
same,outcome,[5],inactive
same,outcome,[6],inactive
same,outcome,[7],inactive
same,outcome,[11],inactive
CCCCCCCCCCCC[N+](C)(C)CCCCCCCCCCCC,outcome,[2],inactive
same,outcome,[9],inactive
same,outcome,[3],inactive
same,AC50,[4],27.3 µM (active)
same,outcome,[5],inactive
same,outcome,[7],inactive
same,outcome,[11],inactive
same,outcome,[8],inactive
FC1(F)C=CC(F)(F)C1(F)F,outcome,[1],inactive
same,outcome,[9],inactive
same,outcome,[3],inactive
Cn1sccc1=O,outcome,[1],inactive
same,outcome,[3],inactive
same,outcome,[7],inactive
same,outcome,[8],inactive
O=C(c1cc(O)c(O)c(O)c1)c1ccc(O)c(O)c1O,outcome,[1],inactive
same,outcome,[3],inactive
same,outcome,[4],inactive
same,outcome,[5],inactive
same,outcome,[6],inactive
same,outcome,[7],inactive
same,outcome,[8],inactive
CCOC(C)=O,outcome,[1],inactive
same,outcome,[9],inactive
same,outcome,[3],inactive
same,outcome,[4],inactive
same,outcome,[5],inactive
same,outcome,[6],inactive
same,outcome,[11],inactive
same,outcome,[8],inactive
Oc1c(Cl)ccc(Cl)c1Cl,outcome,[2],inactive
same,AC50,[9],19.5 µM (active)
same,outcome,[3],inactive
same,outcome,[4],inactive
same,outcome,[5],inactive
same,outcome,[7],inactive
same,outcome,[8],inactive
CCCC=O,outcome,[1],inactive
same,outcome,[2],inactive
same,outcome,[3],inactive
same,outcome,[4],inactive
same,outcome,[5],inactive
same,outcome,[6],inactive
same,outcome,[7],inactive
same,outcome,[8],inactive
NCCN,outcome,[1],inactive
same,outcome,[2],inactive
same,outcome,[9],inactive
same,outcome,[6],inactive
CC1CNCC(C)O1 (stereo not drawn),outcome,[1],inactive
same,outcome,[9],inactive
same,outcome,[3],inactive
same,outcome,[4],inactive
same,outcome,[6],inactive
same,outcome,[7],inactive
same,outcome,[10],inactive
same,outcome,[8],inactive
Cc1ccccc1OCC(=O)O,outcome,[1],inactive
same,outcome,[6],inactive
same,outcome,[10],inactive
CCC(C)c1nccnc1OC (stereo not drawn),outcome,[1],inactive
same,outcome,[2],inactive
same,outcome,[9],inactive
same,outcome,[6],inactive
same,outcome,[7],inactive
same,outcome,[10],inactive
same,outcome,[8],inactive
c1cc[nH]c1,outcome,[1],inactive
same,outcome,[9],inactive
same,outcome,[4],inactive
same,outcome,[5],inactive
same,outcome,[10],inactive
O=C(O)CN(CCCN(CC(=O)O)CC(=O)O)CC(=O)O,outcome,[1],inactive
same,outcome,[2],inactive
same,outcome,[4],inactive
same,outcome,[5],inactive
same,outcome,[6],inactive
same,outcome,[7],inactive
same,outcome,[11],inactive
same,outcome,[8],inactive
COC(=O)C(F)(F)C(F)(F)C(F)(F)C(F)(F)C(F)(F)F,outcome,[1],inactive
same,outcome,[3],inactive
same,outcome,[4],inactive
same,outcome,[8],inactive
CCCCCCC(C)(C)C(=O)O,outcome,[2],inactive
same,AC50,[9],46.3 µM (active)
same,outcome,[3],inactive
same,outcome,[4],inactive
same,outcome,[6],inactive
same,outcome,[10],inactive
same,outcome,[11],inactive
CC1COCc2cc3c(cc21)C(C)(C)C(C)C3(C)C (stereo not drawn),outcome,[1],inactive
same,AC50,[9],66.9 µM (active)
same,AC50,[3],2.14 µM (active)
same,outcome,[4],inactive
same,outcome,[7],inactive
same,AC50,[10],8.91 µM (active)
same,AC50,[8],128 µM (active)
CCc1cccc(CC)c1N(COC)C(=O)CS(=O)(=O)O,outcome,[2],inactive
same,outcome,[9],inactive
same,AC50,[3],7.05 µM (active)
same,outcome,[4],inactive
same,outcome,[7],inactive
same,outcome,[11],inactive
